Results: PubChem BioAssay (NCI)
Compounds without any hit were thinned out: in the full panel of roughly 83,000, 20% have a hit.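 Negative percent growth values reflect cell death: -40 means 40% of the cells present at the start died, and -100 means all died.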 Unmarked numbers belong to inactive results. How the source made its calls: active means growth percent below 10; inactive means the rest.

The compounds below were run on HL-60(TB) leukemia (assay: NCI-60 one-dose screen, 48 h (100 = growth as untreated, 0 = no growth, -100 = all killed)). Conditions: 10 µM unless noted.

| SMILES | growth [%] |
| --- | --- |
| CCCCNc1nc(NN2C(=O)c3cccc4cccc(c34)C2=O)nc(-n2cnc3ccccc32)n1 | 94.2 |
| CC1CN(CCCOC(=O)Nc2ccc(Cl)cc2)CCN1C(C)(C)C (centres undefined) | 96.1 |
| O=C(O/C(=C/c1ccccc1)C(F)(F)F)c1ccccc1 | 32.3 |
| COc1cc(-c2[nH]ncc2Nc2ccc(Cl)cc2)cc(OC)c1OC | 42.3 |
